Source: PubChem BioAssay
Where “and” joins values, the source holds several entries; their conditions need not be identical. Equal values may be shown once. Calls of active or inactive are those of the source.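 Rule for the calls, unless noted: active = thallium flux through the channel raised or lowered by more than 3 SD from vehicle-only wells, actives on both sides; inactive = the rest.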

What was measured:
F380Y = assay: modulators of BK channel variants, profiling panel, selectivity assay, cell-based, U2OS BacMam, thallium flux, beta subunits (AID 1259406); conditions: at 30 µM;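 note: initial slope of Thallos dye fluorescence rise after thallium is added; log ratio against the mean of 0.3% DMSO vehicle wells on the same plate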
F380Y/beta1 = assay: as above; conditions: at 30 µM
F380Y/beta2Delta = assay: as above; conditions: at 30 µM
F380Y/beta4 = assay: as above; conditions: at 30 µM
[1] = target: Calcium-activated potassium channel subunit alpha-1 (Homo sapiens) + Leucine-rich repeat-containing protein 26 (Homo sapiens) (UniProt Q12791+Q2I0M4); assay: as above; conditions: F380Y/Slo1WT/gamma1, at 30 µM
Chain of Calcium-activated potassium channel subunit alpha-1 (Homo sapiens) + Leucine-rich repeat-containing protein 26 (Homo sapiens) (Q2I0M4 whole entry, looked up, one chain of several): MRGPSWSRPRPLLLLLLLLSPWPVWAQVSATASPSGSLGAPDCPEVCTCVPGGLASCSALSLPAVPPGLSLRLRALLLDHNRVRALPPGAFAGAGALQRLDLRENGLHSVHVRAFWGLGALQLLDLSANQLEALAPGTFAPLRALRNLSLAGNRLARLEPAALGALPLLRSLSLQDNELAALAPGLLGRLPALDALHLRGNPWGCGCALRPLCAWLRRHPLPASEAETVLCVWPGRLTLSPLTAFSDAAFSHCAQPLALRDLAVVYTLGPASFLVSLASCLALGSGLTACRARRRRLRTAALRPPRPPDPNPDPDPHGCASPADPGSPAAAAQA

R275C = assay: as above; conditions: at 30 µM
R275C/beta1 = assay: as above; conditions: at 30 µM
R275C/beta2Delta = assay: as above; conditions: at 30 µM
R275C/beta4 = assay: as above; conditions: at 30 µM
R275C/Slo1WT/beta2 = assay: as above; conditions: at 30 µM
[2] = Cy5 fluorescence interference with SSB-bound oligo, artefact control for HCV NS3 helicase inhibitor project, biochemical, NIH Clinical Collection, E. coli SSB (AID 743268; call rule not given here)
[3] = tested on: Hepatitis C virus NS3 helicase; assay: HCV NS3 helicase inhibitors, primary screen, biochemical, fluorescence polarization, NIH Clinical Collection (AID 743270; call rule not given here); conditions: NS3 helicase binding to Cy5-dT15 DNA, stronger effect = higher value, concentration not given here
[4] = target: Single-stranded DNA-binding protein (Escherichia coli (strain K12)) (UniProt P0AGE0); assay: E. coli SSB displacement from DNA, counter-screen for HCV NS3 helicase inhibitor project, biochemical, fluorescence polarization, NIH Clinical Collection (AID 743271; in the data active = inhibition above about 28%); conditions: stronger effect = higher value, concentration not given here
[5] = fluorescence interference in NS3h assay format, artefact control for HCV NS3 helicase inhibitor project, biochemical, NIH Clinical Collection (AID 743272; call rule not given here;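 note: HCV NS3 helicase with a Cy5 labelled single stranded DNA probe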); conditions: fluorescence interference counterscreen, stronger effect = lower value
[6] = modulation of C. elegans fzo-1 (AID 1259413; call rule not given here;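 note: fzo-1 mutant C. elegans worms in liquid wells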); conditions: C. elegans fzo-1 modulator screen, mean read-out; stronger effect = higher value
[7] = survival rescue of mitochondrial mutant cells in low glucose, primary screen, MELAS cybrids, Rieske KO mouse fibroblasts, CellTiter-Glo (AID 1508586;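 active = mean z-score across replicates of 1.96 or higher in either the MELAS or the Rieske mutant cell line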;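 note: z relative to plate mean and SD of compound and empty wells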)
[8] = liver-stage malaria parasite growth inhibition, primary screen, cell-based, HepG2, luciferase luminescence, HepG2 viability (AID 624349; in the data active = parasite load remaining mostly below about 12%, no sharp cut-off; inactive = mostly above about 10%;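 note: 100% = mean of DMSO negative control wells on the same plate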); conditions: P. berghei liver stage in HepG2, luciferase luminescence, concentration not given here; parasite load remaining: stronger effect = lower value; viability: measured here: HepG2 viability without parasites
[9] = sensitizers of A549 cells to miR-34 induction, primary screen, imaging, A549 dox-inducible miR-34, nuclei and caspase counts (AID 1347080;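 active = compounds whose cell count with miR-34 switched on is under 0.7 times the count with it off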); conditions: A549 miR-34 inducible, Hoechst nuclei count, 48 h
[10] = viability rescue of complex I mutant cybrids, primary screen, cell-based, galactose medium, ATP luminescence (AID 1645843;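 active = z-score of at least 1.8 in each of two replicates, scored against plate mean and spread of sample wells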;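 note: positive z means more ATP and so rescue of galactose-driven cybrid death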); conditions: complex I mutant cybrid cells, 72 h, stronger effect = higher value
[11] = MELAS cybrid survival, CellTiter-Glo 48 h, stronger effect = higher value
[12] = Rieske KO mouse fibroblast survival, CellTiter-Glo 72 h
[13] = stronger effect = lower value, cell number ratio, induced over uninduced
[14] = measured here: relative caspase fold change +Dox/-Dox
[15] = measured here: total cells with miR-34 induction, stronger effect = lower value
[16] = measured here: total cells without miR-34 induction

In the case of COc1cccc(C=NNC(=O)C2CCCN(C(=S)NNC3CC4C=CC3C4)CC2)c1O (stereo not drawn), the log fold change Tl+ flux (F380Y) is reported as 0.0111 (inactive), the log fold change Tl+ flux (F380Y/beta1) is reported as -0.0549 (inactive) and the log fold change Tl+ flux (F380Y/beta2Delta) is reported as -0.0296 (inactive). The log fold change Tl+ flux (F380Y/beta4) was 0.0197 (inactive), the log fold change Tl+ flux [1] was 0.0309 (inactive) and the log fold change Tl+ flux (R275C) was -0.00837 (inactive). For the same compound, the log fold change Tl+ flux (R275C/beta1) was 0.0189 (inactive), the log fold change Tl+ flux (R275C/beta2Delta) was -0.0281 (inactive) and the log fold change Tl+ flux (R275C/beta4) was -0.00446 (inactive). The log fold change Tl+ flux (R275C/Slo1WT/beta2) was 0.00307 (inactive).
For Cc1ccc(C2=C(c3ccccc3)C(=O)C(c3ccccc3)=C2c2ccc(Cl)cc2)cc1, the log fold change Tl+ flux (F380Y) was -0.00103 (inactive), the log fold change Tl+ flux (F380Y/beta1) was -0.0199 (inactive) and the log fold change Tl+ flux (F380Y/beta2Delta) was 0.00394 (inactive). For the same compound, the log fold change Tl+ flux (F380Y/beta4) was -0.0256 (inactive), the log fold change Tl+ flux [1] was 0.0117 (inactive) and the log fold change Tl+ flux (R275C) was 0.0143 (inactive). The log fold change Tl+ flux (R275C/beta1) was -0.08 (inactive), the log fold change Tl+ flux (R275C/beta2Delta) was 0.0554 (inactive) and the log fold change Tl+ flux (R275C/beta4) was -0.0334 (inactive). The log fold change Tl+ flux (R275C/Slo1WT/beta2) was -0.0207 (inactive).
For COCc1cc(=O)[nH]c(SCC(=O)c2ccc(-c3ccccc3)cc2)n1, the log fold change Tl+ flux (F380Y) was 0.0542 (inactive), the log fold change Tl+ flux (F380Y/beta1) was 0.0105 (inactive) and the log fold change Tl+ flux (F380Y/beta2Delta) was 0.0138 (inactive). The log fold change Tl+ flux (F380Y/beta4) was -0.000638 (inactive), the log fold change Tl+ flux [1] was 0.0335 (inactive) and the log fold change Tl+ flux (R275C) was 0.0131 (inactive). For the same compound, the log fold change Tl+ flux (R275C/beta1) was -0.0427 (inactive), the log fold change Tl+ flux (R275C/beta2Delta) was 0.032 (inactive) and the log fold change Tl+ flux (R275C/beta4) was 0.0252 (inactive). For the same compound, the log fold change Tl+ flux (R275C/Slo1WT/beta2) was -0.000518 (inactive).
With O=S(=O)(Nc1cc(Cl)c(-n2cccc2)cc1Oc1ccc(Cl)cc1)c1ccc(Cl)cc1 the log fold change Tl+ flux (F380Y) was 0.0117 (inactive), the log fold change Tl+ flux (F380Y/beta1) was -0.0223 (inactive) and the log fold change Tl+ flux (F380Y/beta2Delta) was 0.00907 (inactive). The log fold change Tl+ flux (F380Y/beta4) was -0.0612 (inactive), the log fold change Tl+ flux [1] was -0.0472 (inactive) and the log fold change Tl+ flux (R275C) was 0.0112 (inactive). For the same compound, the log fold change Tl+ flux (R275C/beta1) was -0.0614 (inactive), the log fold change Tl+ flux (R275C/beta2Delta) was -0.0256 (inactive) and the log fold change Tl+ flux (R275C/beta4) was 0.0232 (inactive). For the same compound, the log fold change Tl+ flux (R275C/Slo1WT/beta2) was -0.0536 (inactive).
With Cc1ccc(C(C)NC(=O)c2ccc(Cl)c(Cl)c2)c(C)c1 (stereo not drawn) the log fold change Tl+ flux (F380Y) was -0.0383 (inactive), the log fold change Tl+ flux (F380Y/beta1) was -0.0447 (inactive) and the log fold change Tl+ flux (F380Y/beta2Delta) was -0.0218 (inactive). The log fold change Tl+ flux (F380Y/beta4) was -5.9e-05 (inactive), the log fold change Tl+ flux [1] was -0.119 (active) and the log fold change Tl+ flux (R275C) was -0.0401 (inactive). For the same compound, the log fold change Tl+ flux (R275C/beta1) was 0.0121 (inactive), the log fold change Tl+ flux (R275C/beta2Delta) was -0.00757 (inactive) and the log fold change Tl+ flux (R275C/beta4) was 0.00443 (inactive). The log fold change Tl+ flux (R275C/Slo1WT/beta2) was -0.0265 (inactive).
For CCOC(=O)CSc1nnc(OCC)n1-c1ccccc1, the log fold change Tl+ flux (F380Y) was -0.0276 (inactive), the log fold change Tl+ flux (F380Y/beta1) was -0.00436 (inactive) and the log fold change Tl+ flux (F380Y/beta2Delta) was 0.0123 (inactive). The log fold change Tl+ flux (F380Y/beta4) was -0.00338 (inactive), the log fold change Tl+ flux [1] was 0.0529 (inactive) and the log fold change Tl+ flux (R275C) was -0.0234 (inactive). For the same compound, the log fold change Tl+ flux (R275C/beta1) was 0.0181 (inactive), the log fold change Tl+ flux (R275C/beta2Delta) was -0.0101 (inactive) and the log fold change Tl+ flux (R275C/beta4) was -0.0109 (inactive). The log fold change Tl+ flux (R275C/Slo1WT/beta2) was 0.0084 (inactive).
With CN(C)CCCC1(c2ccc(F)cc2)OCc2cc(C#N)ccc21 (stereo not drawn) the fluorescence ratio [2] was 1.03 (inactive) and 1.01 (inactive), the inhibition [3] was -5.94% (inactive) and -0.45% (inactive) and the inhibition [4] was -1.64% (inactive) and 0.29% (inactive). The fluorescence ratio [5] was 0.99 (inactive) and 1.03 (inactive), the mean signal [6] was 220 (inactive) and the z-score [7, 11] was -0.338 (inactive) and 0.623 (inactive) and -0.34 (inactive). The z-score [7, 12] was -0.153 and 0.348 and -0.881, the log fold change Tl+ flux (F380Y) was 0.0263 (inactive) and 0.0749 (inactive) and the log fold change Tl+ flux (F380Y/beta1) was 0.0236 (inactive) and -0.0159 (inactive). For the same compound, the log fold change Tl+ flux (F380Y/beta2Delta) was 0.0311 (inactive) and 0.0638 (inactive), the log fold change Tl+ flux (F380Y/beta4) was 0.0583 (inactive) and -0.00121 (inactive) and the log fold change Tl+ flux [1] was 0.0169 (inactive) and -0.0497 (inactive). For the same compound, the log fold change Tl+ flux (R275C) was -0.0255 (inactive) and -0.00148 (inactive), the log fold change Tl+ flux (R275C/beta1) was 0.0362 (inactive) and 0.0712 (inactive) and the log fold change Tl+ flux (R275C/beta2Delta) was 0.0568 (inactive) and 0.0646 (inactive). The log fold change Tl+ flux (R275C/beta4) was 0.0241 (inactive) and 0.0131 (inactive) and the log fold change Tl+ flux (R275C/Slo1WT/beta2) was 0.0494 (inactive) and 0.00231 (inactive).
For CNCC[C@H](Oc1cccc2ccccc12)c1cccs1, the parasite load remaining [8] was 36.5% (inactive) and 51.1% (inactive) and -0.135% (inactive), the viability [8] was 101% and 64.7% and 0.245% and the fluorescence ratio [2] was 0.96 (inactive) and 0.95 (inactive). The inhibition [3] was 1.19% (inactive) and -5.46% (inactive), the inhibition [4] was 2.98% (inactive) and -4.33% (inactive) and the fluorescence ratio [5] was 0.93 (inactive) and 0.89 (inactive). For the same compound, the mean signal [6] was 220 (inactive), the fold change [9, 13] was 0.93 (inactive) and the fold change [9, 14] was 4.69. For the same compound, the cell count [9, 15] was 10400, the cell count [9, 16] was 11200 and the log fold change Tl+ flux (F380Y) was -0.075 (inactive). The log fold change Tl+ flux (F380Y/beta1) was -0.085 (inactive), the log fold change Tl+ flux (F380Y/beta2Delta) was 0.0364 (inactive) and the log fold change Tl+ flux (F380Y/beta4) was -0.0361 (inactive). For the same compound, the log fold change Tl+ flux [1] was 0.0212 (inactive), the log fold change Tl+ flux (R275C) was 0.0449 (inactive) and the log fold change Tl+ flux (R275C/beta1) was 0.207 (active). The log fold change Tl+ flux (R275C/beta2Delta) was 0.066 (inactive), the log fold change Tl+ flux (R275C/beta4) was 0.129 (active) and the log fold change Tl+ flux (R275C/Slo1WT/beta2) was 0.0145 (inactive).
With CN(C)CCOc1ccc(/C(=C(/CCCl)c2ccccc2)c2ccccc2)cc1 the parasite load remaining [8] was 2.65% (inactive) and 4% (inactive), the viability [8] was 97.2% and 73.5% and the fluorescence ratio [2] was 0.79 (active). The inhibition [3] was -1.97% (inactive), the inhibition [4] was 20.1% (inactive) and the fluorescence ratio [5] was 0.82 (inactive). The mean signal [6] was 204 (inactive), the fold change [9, 13] was 0.93 (inactive) and 0.787 (inactive) and the fold change [9, 14] was 0.696 and 1.39. The cell count [9, 15] was 6550 and 5410, the cell count [9, 16] was 7040 and 6880 and the z-score [7, 11] was -2.09 (inactive) and -0.316 (inactive). For the same compound, the z-score [7, 12] was -0.803 and -1.13, the z-score [10] was -2.31 (inactive) and the log fold change Tl+ flux (F380Y) was 0.00227 (inactive). For the same compound, the log fold change Tl+ flux (F380Y/beta1) was -0.0377 (inactive), the log fold change Tl+ flux (F380Y/beta2Delta) was 0.0156 (inactive) and the log fold change Tl+ flux (F380Y/beta4) was 0.0185 (inactive). The log fold change Tl+ flux [1] was -0.0413 (inactive), the log fold change Tl+ flux (R275C) was -0.0555 (inactive) and the log fold change Tl+ flux (R275C/beta1) was 0.25 (active). The log fold change Tl+ flux (R275C/beta2Delta) was -0.123 (active), the log fold change Tl+ flux (R275C/beta4) was -0.0377 (inactive) and the log fold change Tl+ flux (R275C/Slo1WT/beta2) was -0.045 (inactive).
For Cc1cccc(CCN2CCC(C(=O)c3ccc(NS(C)(=O)=O)cc3)CC2)n1, the parasite load remaining [8] was 49.2% (inactive), the viability [8] was 75.4% and the fluorescence ratio [2] was 0.97 (inactive). The inhibition [3] was -6.33% (inactive), the fluorescence ratio [5] was 0.95 (inactive) and the mean signal [6] was 229 (inactive). The fold change [9, 13] was 0.911 (inactive) and 0.937 (inactive) and 0.845 (inactive), the fold change [9, 14] was 1.08 and 1.19 and 0.815 and the cell count [9, 15] was 9110 and 5280 and 8030. For the same compound, the cell count [9, 16] was 10000 and 5630 and 9500, the z-score [10] was 0.46 (inactive) and -0.045 (inactive) and the log fold change Tl+ flux (F380Y) was 0.00945 (inactive). For the same compound, the log fold change Tl+ flux (F380Y/beta1) was 0.0315 (inactive), the log fold change Tl+ flux (F380Y/beta2Delta) was 0.0105 (inactive) and the log fold change Tl+ flux (F380Y/beta4) was -0.0658 (inactive). For the same compound, the log fold change Tl+ flux [1] was 0.0152 (inactive), the log fold change Tl+ flux (R275C) was -0.00568 (inactive) and the log fold change Tl+ flux (R275C/beta1) was 0.0227 (inactive). For the same compound, the log fold change Tl+ flux (R275C/beta2Delta) was -0.0466 (inactive), the log fold change Tl+ flux (R275C/beta4) was 0.0164 (inactive) and the log fold change Tl+ flux (R275C/Slo1WT/beta2) was -0.028 (inactive).
